Test results taken from PubChem BioAssay (Tox21).
Values joined by “and” are separate entries in the source; they are usually repeats but may differ in a detail not shown here. Equal entries are not always repeated. Results filed as inconclusive are left out. Entries that show only a call come without a potency. Where a structure was tested more than once in an assay, its records may differ in their call. Active and inactive are the calls of the source. Unless noted, calls come from the whole dose curve; as a rule, active = well fitted curve in the direction sought with a large enough effect in the repeat runs; inconclusive = weak or mixed curves; inactive = no such curve, though single readings can be large; an effect the other way counts as inactive or inconclusive.

Experiments:
[1] = qHTS assay to identify small molecule antagonists of the estrogen receptor alpha (ER-alpha) signaling pathway using the BG1 cell line in the presence of 0.1 nM 17-beta-estradiol - cell viability counter screen (AID 1259241); note: nearly all actives have a fitted effect of over 40% in size
Method in brief: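 VM7Luc4E2 cells (endogenous full-length ER-alpha, 4xERE-luciferase), cultured 5 days in charcoal-stripped serum, exposed to compounds with 0.1 nM 17beta-estradiol (final) for 22 hr at 37C. Viability read in same wells as live-cell protease fluorescence after 30 min.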

[2] = qHTS assay to identify small molecule antagonists of the androgen receptor (AR) signaling pathway using the MDA cell line in the presence of 0.5 nM R1881 - cell viability counter screen (AID 1259242); note: nearly all actives have a fitted effect of over 45% in size
Method in brief: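 Steps: plate MDA-kb2 cells, rest 5 hr at 37C without CO2; pin in compounds in DMSO; add R1881 to 0.5 nM final; incubate 16 hr; add CellTiter-Fluor, 30 min; read fluorescence.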

[3] = biological target: Estrogen receptor (Homo sapiens) (UniProt P03372); assay: qHTS assay to identify small molecule antagonists of the estrogen receptor alpha (ER-alpha) signaling pathway using the BG1 cell line in the presence of 0.1 nM 17-beta-estradiol (AID 1259244); note: nearly all actives have a fitted effect of over 50% in size; note: potency is the fitted concentration of half-maximal effect
Chain of Estrogen receptor (Homo sapiens) (P03372 whole entry, looked up): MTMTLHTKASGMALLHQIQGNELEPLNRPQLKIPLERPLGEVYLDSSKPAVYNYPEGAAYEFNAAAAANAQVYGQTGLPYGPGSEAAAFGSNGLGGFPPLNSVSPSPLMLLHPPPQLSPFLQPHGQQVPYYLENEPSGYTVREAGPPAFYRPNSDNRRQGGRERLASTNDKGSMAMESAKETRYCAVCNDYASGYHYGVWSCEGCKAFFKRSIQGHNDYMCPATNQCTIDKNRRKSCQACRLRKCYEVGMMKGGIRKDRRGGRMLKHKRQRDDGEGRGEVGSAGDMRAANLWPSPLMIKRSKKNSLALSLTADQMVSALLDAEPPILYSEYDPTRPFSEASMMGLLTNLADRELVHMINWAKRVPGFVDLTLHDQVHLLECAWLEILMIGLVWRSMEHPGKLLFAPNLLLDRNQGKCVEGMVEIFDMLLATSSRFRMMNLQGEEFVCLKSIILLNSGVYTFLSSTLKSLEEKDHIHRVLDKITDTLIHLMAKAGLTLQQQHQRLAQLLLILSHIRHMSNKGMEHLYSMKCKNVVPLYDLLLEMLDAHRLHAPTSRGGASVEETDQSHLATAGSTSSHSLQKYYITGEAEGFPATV
Method in brief: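 Antagonist mode: compounds in DMSO are pinned onto VM7Luc4E2 reporter cells, 0.1 nM final 17beta-estradiol is added, and after 22 h at 37C luciferase luminescence is measured with ONE-Glo.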

[4] = qHTS assay to identify small molecule phospholipidosis (PLD) inducers (AID 1259344; active = well fitted curve in the direction sought with a large enough effect; an effect the other way counts as inactive or inconclusive)
Method in brief: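 Accumulated phospholipid, stained red by LipidTOX during 24 h compound treatment of HepG2 cells at 37 C, is quantified from images as pit number and intensity, normalised per cell using Hoechst-stained nuclei.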

[5] = qHTS assay to identify small molecule HDAC inhibitors - cell viability counter screen (AID 1259365); note: series mostly up to about 92 µM; nearly all actives have a fitted effect of over 50% in size
Method in brief: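 Wild-type HCT-116 cells, 1,500/well, cultured overnight, then compound-treated 2 h at 37 C. Viability measured as ATP luminescence with CellTiter-Glo after 30 min at room temperature.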

[6] = qHTS assay to identify small molecule agonists of the sonic hedgehog signaling (Shh) pathway - cell viability counter screen (AID 1259366); note: nearly all actives have a fitted effect of over 50% in size
Method in brief: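 NIH/3T3-derived Gli1-Luc reporter cells, 2,000 per well, received compound after 4 h and were treated about 23 h at 37C. Viability measured in the same wells by CellTiter-Fluor fluorescence after 1 h.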

[7] = qHTS assay to identify small molecule antagonists of the sonic hedgehog signaling (Shh) pathway - cell viability counter screen (AID 1259367); note: nearly all actives have a fitted effect of over 55% in size
Method in brief: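 CellTiter-Fluor signal in conditioned medium-stimulated 3T3 Gli1-Luc cells, 23 hr compound exposure, 37C.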

[8] = qHTS assay to identify small molecule agonists of the sonic hedgehog signaling (Shh) pathway (AID 1259368; calls by dose curve;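 note: NIH/3T3-derived 3T3Gli1-Luc cells carrying a stable Gli1-driven firefly luciferase reporter; series mostly up to about 92 µM; nearly all actives have a fitted effect of over 15% in size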)
Method in brief: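 Cells of a mouse NIH/3T3 clone stably expressing luciferase under the Gli1 transcriptional response element are exposed to test chemicals for 24 hr at 37 C. Pathway activation is detected as a rise in luminescence.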

[9] = qHTS assay to identify small molecule antagonists of the sonic hedgehog signaling (Shh) pathway (AID 1259369; calls by dose curve; note: nearly all actives have a fitted effect of over 45% in size; note: potency is the fitted concentration of half-maximal effect)
Method in brief: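 Cells are plated and held 4hr at 37 C, compounds (DMSO) are pinned in, conditioned medium is added to stimulate the pathway, and after 24hr luciferase reagent is added for 30min before luminescence is read.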

[10] = qHTS assay to identify small molecule agonists of the androgen receptor (AR) signaling pathway in the presence of an antagonist - cell viability counter screen (AID 1259379);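 note: MDA-kb2 human breast cancer cells carrying an MMTV luciferase reporter; series mostly up to about 92 µM; nearly all actives have a fitted effect of over 25% in size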
Method in brief: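 Cytotoxicity is assessed by CellTiter-Fluor in MDA-kb2 cells carrying an MMTV-driven luciferase reporter. Cells receive 3.0uM nilutamide plus compounds at 15 concentrations and incubate 16 hr at 37C without CO2 before fluorescence reading.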

[11] = qHTS assay to identify small molecule agonists of the estrogen receptor beta (ER-beta) signaling pathway - cell viability counter screen (AID 1259380); note: nearly all actives have a fitted effect of over 30% in size; note: potency is the fitted concentration of half-maximal effect
Method in brief: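 Cytotoxicity is measured in parallel with the reporter screen: after 16 hr compound exposure at 37C and a 2 hr LiveBLAzer step, CellTiter-Glo is added to the same ER-beta-UAS-bla HEK293T wells and luminescence read after 30 min.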

[12] = qHTS assay to identify small molecule antagonists of the estrogen receptor beta (ER-beta) signaling pathway - cell viability counter screen (AID 1259382);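 note: HEK293T cells carrying ER-beta-UAS-bla reporter stimulated with estradiol; series mostly up to about 92 µM; nearly all actives have a fitted effect of over 55% in size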
Method in brief: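 Cytotoxicity counter screen multiplexed with the beta-lactamase antagonist assay: GripTite HEK293T ER-beta-bla cells were treated 16 hr with test chemicals in the presence of 1nM 17-beta-estradiol, and viability was measured by CellTiter-Glo.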

[13] = biological target: Estrogen receptor (Homo sapiens) (UniProt P03372); assay: qHTS assay to identify small molecule agonists of the estrogen receptor alpha (ER-alpha) signaling pathway in the presence of an antagonist (AID 1259383; calls by dose curve; note: top concentration of the series differs between compounds; nearly all actives have a fitted effect of over 15% in size)
Method in brief: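 Agonist-mode confirmation in the presence of the ER antagonist ICI-182,780 at 10.0nM final. Breast-derived VM7Luc4E2 reporter cells were exposed to compounds for 22hr, and ERE-driven luciferase was quantified by luminescence.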

[14] = qHTS assay to identify small molecule agonists or antagonists of the thyroid stimulating hormone receptor (TSHR) signaling pathway - wild type cell line counter screen (AID 1259384; calls by dose curve)
Method in brief: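 Counter screen in untransfected Hek293: compounds (15-point titration, triplicate) plus phosphodiesterase inhibitor Ro20-1724 added after 18 h plating; 30 min RT. Intracellular cAMP via competitive d2/cryptate immunoassay, 1 h incubation.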

[15] = biological target: Thyrotropin receptor (Homo sapiens) (UniProt P16473); assay: qHTS assay to identify small molecule antagonists of the thyroid stimulating hormone receptor (TSHR) signaling pathway (AID 1259385; calls by dose curve; note: nearly all actives have a fitted effect of over 20% in size)
Chain of Thyrotropin receptor (Homo sapiens) (P16473 whole entry, looked up): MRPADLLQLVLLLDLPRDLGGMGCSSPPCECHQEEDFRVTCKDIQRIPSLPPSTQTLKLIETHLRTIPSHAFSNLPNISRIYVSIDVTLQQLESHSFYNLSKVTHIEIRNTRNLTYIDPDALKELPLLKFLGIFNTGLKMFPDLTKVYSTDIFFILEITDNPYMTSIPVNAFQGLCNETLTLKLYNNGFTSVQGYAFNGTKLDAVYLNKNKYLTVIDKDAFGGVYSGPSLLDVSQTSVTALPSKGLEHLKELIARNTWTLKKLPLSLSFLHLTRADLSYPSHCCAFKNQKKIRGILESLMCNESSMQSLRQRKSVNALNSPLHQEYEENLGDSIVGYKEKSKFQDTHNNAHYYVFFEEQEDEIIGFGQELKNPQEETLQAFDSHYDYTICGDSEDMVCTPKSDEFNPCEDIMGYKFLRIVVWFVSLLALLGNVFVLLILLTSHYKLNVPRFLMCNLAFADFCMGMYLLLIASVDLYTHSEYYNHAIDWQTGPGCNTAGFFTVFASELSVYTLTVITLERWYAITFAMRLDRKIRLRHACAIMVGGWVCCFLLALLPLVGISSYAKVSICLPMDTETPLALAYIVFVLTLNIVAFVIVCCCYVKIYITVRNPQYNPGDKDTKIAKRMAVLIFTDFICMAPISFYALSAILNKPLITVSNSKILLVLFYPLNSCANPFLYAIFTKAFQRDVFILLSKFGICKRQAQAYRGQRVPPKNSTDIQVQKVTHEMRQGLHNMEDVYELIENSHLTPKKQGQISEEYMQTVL
Method in brief: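 Antagonist mode: compound-treated TSHR-expressing HEK293 cells were stimulated with 1.5 ng/mL TSH (final) in presence of Ro20-1724 for 30 min at RT. HTRF cAMP detection after 1 h; each compound tested at 15 concentrations, triplicate.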

[16] = qHTS assay to identify small molecule agonists of the estrogen receptor alpha (ER-alpha) signaling pathway in the presence of an antagonist - cell viability counter screen (AID 1259386); note: series mostly up to about 92 µM; nearly all actives have a fitted effect of over 30% in size
Method in brief: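 Cytotoxicity was measured in parallel with the ERE-luciferase agonist screen, in the same wells. The cells were VM7Luc4E2, which endogenously express ER-alpha, and treatment was with compounds plus 10.0nM ICI-182,780 for 22hr.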

[17] = biological target: Estrogen receptor beta (Homo sapiens) (UniProt Q92731); assay: qHTS assay to identify small molecule agonists of the estrogen receptor beta (ER-beta) signaling pathway (AID 1259377; active = well fitted activation curve with a large enough effect in the signal ratio in the repeat runs, not every such curve was filed as active; the % refers to the signal ratio)
Chain of Estrogen receptor beta (Homo sapiens) (Q92731 whole entry, looked up): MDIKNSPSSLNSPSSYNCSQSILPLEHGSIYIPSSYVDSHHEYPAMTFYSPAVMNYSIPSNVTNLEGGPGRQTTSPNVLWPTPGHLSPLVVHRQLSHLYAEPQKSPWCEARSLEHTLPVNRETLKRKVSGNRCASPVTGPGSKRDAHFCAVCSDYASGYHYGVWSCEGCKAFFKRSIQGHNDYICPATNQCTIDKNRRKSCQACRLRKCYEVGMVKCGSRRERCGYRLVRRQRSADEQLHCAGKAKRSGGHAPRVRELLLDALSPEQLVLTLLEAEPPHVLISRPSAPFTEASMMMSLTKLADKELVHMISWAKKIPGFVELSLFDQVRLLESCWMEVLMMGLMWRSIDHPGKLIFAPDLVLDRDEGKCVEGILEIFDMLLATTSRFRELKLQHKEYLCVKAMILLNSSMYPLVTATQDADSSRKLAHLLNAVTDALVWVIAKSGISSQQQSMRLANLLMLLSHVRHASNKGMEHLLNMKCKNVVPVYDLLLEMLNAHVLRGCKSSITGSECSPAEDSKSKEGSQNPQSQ
Method in brief: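 ER-beta-UAS-bla HEK293T cells in medium with 2% charcoal-stripped FBS were exposed to compounds for 16 h at 37C. Beta-lactamase reporter activity was read as fluorescence after 2 h with LiveBLAzer B/G FRET substrate at room temperature.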

[18] = biological target: Androgen receptor (Homo sapiens) (UniProt P10275); assay: qHTS assay to identify small molecule antagonists of the androgen receptor (AR) signaling pathway using the MDA cell line in the presence of 0.5 nM R1881 (AID 1259243); note: nearly all actives have a fitted effect of over 50% in size
Chain of Androgen receptor (Homo sapiens) (P10275 whole entry, looked up): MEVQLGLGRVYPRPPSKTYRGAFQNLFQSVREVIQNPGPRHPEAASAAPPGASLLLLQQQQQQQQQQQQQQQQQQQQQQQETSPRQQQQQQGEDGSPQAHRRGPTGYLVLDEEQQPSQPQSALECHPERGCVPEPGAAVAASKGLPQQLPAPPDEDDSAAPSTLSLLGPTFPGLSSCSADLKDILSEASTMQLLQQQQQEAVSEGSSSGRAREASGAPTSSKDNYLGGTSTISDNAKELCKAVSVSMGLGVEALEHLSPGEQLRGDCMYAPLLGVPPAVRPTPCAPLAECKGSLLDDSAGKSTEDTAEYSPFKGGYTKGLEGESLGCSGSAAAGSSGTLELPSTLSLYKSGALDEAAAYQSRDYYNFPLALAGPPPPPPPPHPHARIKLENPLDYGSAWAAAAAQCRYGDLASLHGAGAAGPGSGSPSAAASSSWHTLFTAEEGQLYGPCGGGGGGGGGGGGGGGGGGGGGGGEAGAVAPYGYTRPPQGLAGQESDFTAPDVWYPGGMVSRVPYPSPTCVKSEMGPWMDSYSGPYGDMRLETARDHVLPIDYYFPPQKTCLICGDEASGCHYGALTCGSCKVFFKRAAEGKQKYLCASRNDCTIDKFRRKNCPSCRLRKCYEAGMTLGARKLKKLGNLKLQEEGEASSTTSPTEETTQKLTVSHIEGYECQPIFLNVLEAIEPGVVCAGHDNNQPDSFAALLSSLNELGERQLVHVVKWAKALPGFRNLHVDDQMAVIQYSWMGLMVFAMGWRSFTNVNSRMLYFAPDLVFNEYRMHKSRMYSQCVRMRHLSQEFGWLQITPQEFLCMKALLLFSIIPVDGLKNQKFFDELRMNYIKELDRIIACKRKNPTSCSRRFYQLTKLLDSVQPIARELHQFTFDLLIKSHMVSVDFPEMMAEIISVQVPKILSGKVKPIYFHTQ
Method in brief: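 Stably transfected MDA-kb2 cells express luciferase from an MMTV promoter bearing both AR and GR response elements. Compounds plus 0.5 nM R1881 (final) were incubated 16 hr at 37C without CO2, then luminescence measured.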

[19] = qHTS assay to identify small molecule HDAC inhibitors (AID 1259364);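 note: wild-type HCT-116 cells with endogenous class I/II HDAC activity; top concentration of the series differs between compounds; nearly all actives have a fitted effect of over 45% in size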
Method in brief: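 Cells (HCT-116, wild type) are seeded at 1,500 per well, incubated overnight, treated with compound in DMSO for 2 hr, then developed with HDAC-Glo I/II reagent for 30 min at room temperature.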

[20] = biological target: Androgen receptor (Homo sapiens) (UniProt P10275); assay: qHTS assay to identify small molecule agonists of the androgen receptor (AR) signaling pathway in the presence of an antagonist (AID 1259381; calls by dose curve; note: nearly all actives have a fitted effect of over 15% in size)
Method in brief: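 Agonist-mode confirmation screen: human MDA-kb2 cells stably expressing luciferase under an MMTV promoter bearing AR and GR response elements, co-treated with 3.0uM nilutamide (final). Luminescence measured after 16hr compound incubation.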

## C=CCc1ccc(O)c(OC)c1
[1]
  Potency: inactive
[2]
  Potency: inactive
[3]
  Potency: inactive
[4]
  Potency: inactive
[5]
  Potency: inactive
[6]
  Potency: inactive
[7]
  Potency: inactive
[8]
  outcome: inactive
[9]
  Potency: inactive
[10]
  Potency: inactive
[11]
  Potency: inactive
[12]
  Potency: inactive
[13]
  Potency: inactive
[14]
  Potency: inactive
[15]
  Potency: inactive
[16]
  Potency: inactive

## CC(C)C(=O)Nc1ccc([N+](=O)[O-])c(C(F)(F)F)c1
[1]
  Potency: inactive
[2]
  Potency: inactive
[3]
  Potency: 56 µM (active) and 48.6 µM (active) and 29.8 µM (active)
[4]
  Potency: inactive
[5]
  Potency: inactive
[6]
  Potency: inactive
[7]
  Potency: inactive
[8]
  outcome: inactive
[9]
  Potency: 17.7 µM (active)
[17]
  Potency: inactive
[11]
  Potency: inactive and 24.3 µM (active)
[12]
  Potency: inactive
[13]
  Potency: inactive
[14]
  Potency: inactive
[15]
  Potency: inactive

## COc1ccc2c(c1)c(CC(=O)O)c(C)n2C(=O)c1ccc(Cl)cc1
[1]
  Potency: inactive
[2]
  Potency: inactive
[18]
  Potency: inactive
[3]
  Potency: inactive
[4]
  PLD induction: 14.5% [at 7.66 µM] (inactive)
[19]
  Potency: inactive
[6]
  Potency: inactive
[7]
  Potency: inactive
[8]
  outcome: inactive
[9]
  Potency: inactive
[10]
  Potency: inactive
[20]
  Potency: inactive
[12]
  Potency: inactive
[13]
  Potency: inactive
[14]
  Potency: inactive
[15]
  Potency: inactive
[16]
  Potency: inactive
